Compound activity deposited in PubChem by several laboratories.
Shn3 inh set2 = reduces Shn3 3'UTR luciferase signal in osteoblasts; inhibition, % at 12.5 µM; 360,000 compounds, 0.52% hits; Clone20 osteoblast Shn3 3'UTR firefly luciferase, 24 h;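 active = mean inhibition of at least 75% with every replicate also reaching 75%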
CF NFkB inh = cystic fibrosis NF-kB activation inhibition; KKLEB NF-kB-GFP reporter, PAF-induced, GFP fluorescence overnight; inhibition, % at 5 µM; 360,000 compounds, 0.86% hits;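 active = at least 50% inhibition at 5 µM, scaled per plate between neutral and stimulator controls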;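 also: PAF is a Pseudomonas aeruginosa culture filtrate used as stimulus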
HIF-2a inh = HIF-2a inhibition; 360,000 compounds, 0.72% hits; inhibition, % at 18.8 µM; 786-0 RCC cells HIF-2a reporter, luciferase luminescence, overnight;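 active = inhibition of the luminescence signal of 40% or more relative to plate controls, in a single-dose primary screen at 18.75 µM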
MITF TRPM1 inh = reduces MITF-dependent TRPM1 promoter luciferase signal. inhibition, % at 12.5 µM. SK-MEL-5 TRPM1 promoter luciferase, 24 h. 330,000 compounds, 0.83% hits. AID 488899;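 active = mean inhibition across replicates of 60% or more, whatever share of single replicates reaches that level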
KKLEB tox = counter-screen for CF NF-kB inhibitors: cytotoxicity; KKLEB CF airway cells viability, ATPlite luminescence, overnight; active compounds read low; cells stimulated with P. aeruginosa culture filtrate; activity change (cytotoxicity), % at 5 µM; 360,000 compounds, 0.36% hits; AID 602141;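 active = corrected activity change at or below -50% at 5 µM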
Peg3 prom inh-1 = inhibitors of Peg3 promoter. HeLa PEG-Prom luciferase reporter, luminescence, overnight. 360,000 compounds, 1.7% hits. inhibition, % at 20 µM. AID 588405;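 active = inhibition of at least 50% at 20 µM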
Peg3 prom inh-2 = confirmation of Peg3 promoter inhibitors; shares compounds with Peg3 prom inh-1; HeLa PEG-Prom luciferase reporter, luminescence, overnight; inhibition, % at 20 µM; 1,300 compounds, 84% hits;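 active = at 20 µM dose, 40% or more inhibition averaged across four replicates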
A number is an active result; . = inactive; / = no result shown. An excerpt weighted towards active compounds, which were near 2.7% of everything screened.

SMILES	Shn3 inh set2	CF NFkB inh	HIF-2a inh	MITF TRPM1 inh	KKLEB tox	Peg3 prom inh-1	Peg3 prom inh-2
O=C(NCC(F)(F)F)c1cc2c(c(-c3cccc(-c4ccccc4F)c3)n1)[C@H](CCO)N(C(=O)CC1CC1)C2	/	/	.	/	/	/	/
O=C(c1cccs1)N1C[C@@H](n2cc(-c3ccc(F)cc3)nn2)[C@H](O)C[C@@H]1c1ccccc1	.	.	.	/	.	.	/
O=C(NC1CCCCC1)Sc1ccc(Cl)cc1	.	.	.	.	.	66.3	66.5
Cc1ccc(NC(=O)C2(C)CCN2C(=O)C2CCCCC2)cc1C (stereo unspecified)	.	.	.	/	.	.	/
CC1CCCN(S(=O)(=O)c2ccc(C(=O)Nc3nnc(C4CC4)o3)cc2)C1 (stereo unspecified)	.	.	.	.	.	.	/
CCOC(=O)C1CCCN(C(=O)c2oc3ccccc3c2C)CC1 (stereo unspecified)	.	.	.	/	.	.	/
CCC(=O)N1CCC1(C)C(=O)Nc1ccc(OC(F)F)cc1 (stereo unspecified)	.	.	.	/	.	.	/
Cc1ccc2c(c1)S/C(=C/c1ccc[n+](C)c1)N2CCO	.	.	.	.	.	.	/
COc1ccc(S(=O)(=O)N(C)C[C@H]2Oc3cc(Br)ccc3S(=O)(=O)N([C@H](C)CO)C[C@H]2C)cc1	.	.	.	/	.	.	/
COc1ccccc1C1c2ccc3ccccc3c2Oc2ncn(CCCO)c(=N)c21 (stereo unspecified)	.	.	.	61.6	.	101.9	97.2
O=C1c2ccc(-c3ccc(F)cc3OCc3ccccc3)cc2S(=O)(=O)c2cccc(C(=O)N3CCCC3)c21	.	.	.	.	.	.	/
Cc1ccc(-c2cc(C(=O)Nc3nccs3)c3ccccc3n2)c(C)c1	.	.	.	.	.	90.6	61.1
CCOC(=O)c1c(C)n(-c2ccc(OC)cc2)c2ccc(O)c(CN(C)C)c12	.	.	.	.	.	55.0	.
NC1(C#Cc2ccc3c(=O)c4ccccc4sc3c2)CCCCC1	.	.	.	.	.	.	/
CCOC(=O)N(C)c1c(CC)nc2c(OCc3ccccc3OC)cccn12	.	.	.	/	.	.	/
COc1cccc(CN2CCC2(C)C(=O)Nc2cnc3ccccc3c2)c1F (stereo unspecified)	.	.	.	/	.	.	/
Cc1cccc(OCC(=O)NNc2c3ccccc3nc3ccccc23)c1	.	.	.	.	.	.	/
COc1cc(CNCCN2CCOCC2)ccc1OCc1ccc(Cl)cc1Cl	.	.	.	.	.	56.7	79.0
CN1CCC(N(C)S(=O)(=O)c2ccc(NC(=O)COc3ccc(Br)cc3Cl)cc2)CC1	.	.	.	.	.	70.8	70.6
CCOc1ccc(-c2ccc(SC)nn2)cc1	.	.	.	62	-60	76	45
Cc1ccnc(N/C=C(/NC(=O)c2ccccc2)C(=O)NN)n1	.	.	.	.	.	.	/
CN1CCN(c2nc(-c3ccccc3)nc3c2oc2ccccc23)CC1	.	.	.	.	.	65.9	.
CO[C@H]1CN(C)C(=O)c2cc(NC(=O)C3CCCC3)ccc2OC[C@@H](C)NC[C@H]1C	/	/	.	/	/	/	/
CC(C)CC1C(=O)N(Cc2cn(Cc3ccco3)nn2)CCS(=O)(=O)N1Cc1ccc(-c2ccc(F)cc2)cc1 (stereo unspecified)	.	.	.	/	.	64	62
N/C(=N\OC(=O)c1ccccc1)C(Cc1ccccc1)C(=O)NOC(=O)c1ccccc1 (stereo unspecified)	.	.	.	62	.	99	99
SMILES	Shn3 inh set2	CF NFkB inh	HIF-2a inh	MITF TRPM1 inh	KKLEB tox	Peg3 prom inh-1	Peg3 prom inh-2
Cc1[nH]n(-c2nc(-c3ccc(Cl)cc3)cs2)c(=O)c1N=Nc1ccc(O)cc1	90.4	.	.	.	.	54.2	.
CCCCCCCn1c(=N)n(CC(=O)c2ccco2)c2ccccc21	.	.	.	.	.	87.2	63.7
COc1ccc(OC)c(-c2csc(NC(=O)Cn3[nH]c(=O)c4ccccc4c3=O)n2)c1	.	.	.	.	.	54.8	.
O=C(CCCn1c(=S)[nH]c2ccccc2c1=O)N1CCN(c2cccc(Cl)c2)CC1	.	.	.	.	.	.	/
C/C(=N\N=C(N)N)c1ccc(Cl)c(Cl)c1	.	.	.	.	.	105	83
Cc1cccc(CN(Nc2ccccc2)c2ccccc2)n1	.	.	.	/	.	.	/
CC(=O)Nc1sc(C)c(C)c1C(=O)OCC(=O)Nc1cccc(C)c1	.	.	.	.	.	89.5	.
CCc1ccn2cc(-c3ccc4c(c3)OCO4)nc2c1	.	.	60	65	-76	84	72
Cc1cc(C)c2cccc(N)c2n1	.	.	.	.	.	.	/
O=C(O)Cn1cc(/C=C/[N+](=O)[O-])c2ccccc21	.	.	.	.	.	.	/
CC(C)C[C@H]1CN(CCCC[C@H]2CNC(=O)C(=O)N2CCc2ccc(O)cc2)C(=O)C(=O)N1Cc1ccccc1	/	/	.	/	/	/	/
CC1CCN(c2nc3ccc(C(=O)O)cc3s2)CC1	.	.	89.2	89.9	.	106.1	87.3
COc1ccc(CN2C(=O)C(CC(=O)NCc3cccc4ccccc34)CC(C(=O)N(C(C)C)C(C)C)=C2C)cc1 (stereo unspecified)	.	.	.	/	.	.	/
Cc1c(CC(=O)NCCCC(=O)O)c(=O)oc2c(C)c3oc4c(c3cc12)CCCC4	.	.	.	.	.	.	/
Cc1cc(Br)ccc1NC(=O)CN1C(=O)C2C3CC(c4ccccc4)C(C3)C2C1=O (stereo unspecified)	.	.	.	.	.	56	63
N#CCCn1cc(C(=O)CN2C(=O)NC3(CCc4ccccc43)C2=O)c2ccccc21 (stereo unspecified)	.	.	.	/	.	.	/
O=S1(=O)c2ccc(Br)cc2N2CC[C@H](C2)N1Cc1ccc(Cl)cc1	.	.	.	.	.	.	/
Cc1ccc(C(CNS(=O)(=O)c2ccccc2)N2CCN(C)CC2)cc1 (stereo unspecified)	.	.	.	.	.	.	/
Cc1cc(C)c2c(N)c3ccccc3nc2n1	.	.	.	66.2	.	86.6	90.5
CCOC(=O)C1(C)CCCN(C(=O)c2ccc3c(c2)CCO3)C1 (stereo unspecified)	.	.	.	/	.	.	/
CC(=O)c1ccc(N=Nc2ccc(C)cc2)cc1	.	.	.	.	.	.	/
COc1ccc(NC(=O)c2cc3ccccc3oc2=O)cc1	.	.	.	/	.	55.4	.
Cc1ccc(C(=O)N/N=C/c2ccc([N+](=O)[O-])s2)cc1	90	.	91	105	.	82	80
